Shown are actives, neighbours in structure and some others; about 4.7% of the full set was active somewhere.
D1 PAM: human D1 dopamine receptor positive modulation. P21728. HEK293 TREx D1 cells, calcium flux, dopamine EC20 potentiation. potentiation, % at 10 µM. actives 0.036% (n = 360,000). AID 504651; in the data active = potentiation above about 30%; also: 0% is about no effect
D1 antagonist: blocks dopamine activation of the human D1 receptor; P21728; HEK293 TREx D1 cells, calcium flux, dopamine EC80; hits give low values; activity change, negative = inhibition, % at 10 µM; actives 3.2% (n = 360,000); AID 504652; in the data active = activity change below about -30%; also: % is scaled to controls: 0 for no effect and ±100 for the full control effect
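Cells carrying a force-coupled, tetracycline-inducible human D1 receptor report calcium flux. Each well gets a 10 s baseline, compound with 180 s monitoring, then an EC80 dopamine stimulus with a second 180 s kinetic read.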
TRHR ag: agonists of human TRH receptor; P34981; TRHR cells, calcium flux fluo-8, FDSS agonist mode; activation, % at 2 µM; actives 0.18% (n = 360,000); AID 493084; also: 0% is about no effect
Target sequence (P34981 whole entry, looked up): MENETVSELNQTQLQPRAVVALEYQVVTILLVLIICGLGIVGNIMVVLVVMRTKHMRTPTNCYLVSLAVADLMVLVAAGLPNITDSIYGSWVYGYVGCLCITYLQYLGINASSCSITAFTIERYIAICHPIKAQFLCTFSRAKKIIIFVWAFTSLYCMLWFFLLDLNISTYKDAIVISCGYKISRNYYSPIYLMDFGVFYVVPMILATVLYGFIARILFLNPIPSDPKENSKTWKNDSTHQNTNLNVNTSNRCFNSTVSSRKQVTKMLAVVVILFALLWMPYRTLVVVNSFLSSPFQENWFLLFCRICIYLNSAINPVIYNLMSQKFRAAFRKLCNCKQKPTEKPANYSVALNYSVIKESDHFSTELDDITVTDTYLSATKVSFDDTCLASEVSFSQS
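Fluo-8-loaded TRHR cells; 10 s baseline, compound added, kinetic Ca2+ fluorescence read 1/s, agonist mode.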
D1 agonist: activates the human D1 dopamine receptor | actives 1% (n = 360,000) | activation, % at 2 µM | P21728 | HEK293 T-REx D1 cells, calcium flux, agonist mode; also: 0% is about no effect
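Tetracycline-induced HEK293 TREx D1 cells, force-coupled to calcium signalling, were dye-loaded with a no-wash calcium kit. Compound was pin-added after a 10 s baseline. Fluorescence was read kinetically at 1 cycle/s for 180 s, with calcium rises flagged as agonism.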
TRHR enhancer: allosterically enhances the human TRH receptor; TRHR cells, fluo-8 calcium fluorescence, EC20 TRH enhancement; enhancement, % at 2 µM; actives 0.66% (n = 360,000); in the data active = enhancement above about 30%; also: 0% is about no effect
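TRHR-expressing cells loaded with fluo-8 calcium dye were read kinetically (ex 480/em 530) during compound addition, then stimulated with an EC20 of TRH (10 nM final). Enhancement of the Gq-mediated intracellular calcium response was scored.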
Active calls of the source: *; . = not tested or not shown; ! = a repeat was not active. Rule as the data show it, unless noted: active = activation above about 30%; inactive = the rest.

SMILES | D1 PAM | D1 antagonist | TRHR ag | D1 agonist | TRHR enhancer
COC(=O)c1cccc(NC(=O)Nc2ccc(Cl)cc2Cl)c1 | -3 | -43* | 2 | 16 | 1
COc1ccc(Nc2ncnc3sccc23)cc1OC | -12 | -4 | -1 | 3 | 2
CCN1C(=O)C(CC(=O)Nc2ccc(OC)cc2)N(CCc2ccc(OC)cc2)C1=S (stereo not given) | -6 | -33* | -1 | 21 | -1
Cc1cc(C)cc(-n2ccnc2SCC(=O)Nc2ccc3c(c2)OCCO3)c1 | -4 | -25 | -1 | 0 | 4
CC(=O)Nc1cccc(NC(=O)C2(c3cccs3)CCOCC2)c1 | 0 | . | 0 | -2 | -3
CCCCOc1ccc(C2CCC(C(C)=O)C(C)C2)cc1 (stereo not given) | 3 | 7 | 1 | 4 | -4
COc1ccc(-c2noc(CCC(=O)NCCCN3CCN(c4ccccc4F)CC3)n2)cc1 | -17 | -56* | 0 | 31* | -2
COc1cccc(CNC(=O)Cc2c(C(=O)O)c(C)cn2C)c1 | 3 | 36 | 0 | 3 | 1
O=C(CSc1nnc2sc3ccccc3n12)N1CCN(c2ccccc2)CC1 | -5 | -59* | 0 | -3 | -4
COc1ccc(-c2cc(=O)c3cc(O)ccc3o2)cc1 | -2 | -34* | -1 | -2 | 1
Cc1ccc(S(=O)(=O)Nc2ccccc2-c2ccccc2NS(=O)(=O)c2ccc(C)cc2)cc1 | -5 | -2 | 0 | 2 | 1
O=C(Nc1ccc(F)c(F)c1)c1ccc(F)c(S(=O)(=O)N2CCOCC2)c1 | -3 | -33* | 0 | 15 | -7
CC(C)Nc1ccc(-c2nc(-c3ccncc3)no2)cc1[N+](=O)[O-] | -2 | -7 | -1 | 9 | 3
Fc1ccc(NC(=S)NN2CCOCC2)cc1Cl | -3 | -32* | 0 | 4 | 3
CSc1ccccc1N1CCN(C(=O)Nc2ccc3c(c2)NC(=O)CO3)CC1 | -12 | -49* | -1 | 15 | 0
COc1cccc(NC(=O)COc2ccccc2)c1 | 10 | 13 | -2 | 3 | -5
CCCOc1cccc(NC(=O)c2c(-c3ccccc3Cl)noc2C)c1 | -5 | 0 | -1 | 2 | -5
COc1cccc(C(=O)Nc2ccc3nc(SCC(=O)N4CCc5ccccc54)sc3c2)c1 | -2 | -38* | 1 | 8 | -3
CCC(C)N(C(=O)Cn1cnc2c1c(=O)n(C)c(=O)n2C)C1CCS(=O)(=O)C1 (stereo not given) | -4 | 10 | 0 | 2 | -1
Cc1ccccc1C(=O)N1N=C(c2ccc(NS(C)(=O)=O)cc2)CC1c1cccs1 (stereo not given) | 2 | 6 | -1 | 7 | -9
CCOc1ccc(N(CC(=O)NC2CC2)S(=O)(=O)c2ccc(C)cc2)cc1 | -4 | -2 | 0 | 1 | 1
CCCNC(=O)C1CC(c2cccc(F)c2)=NO1 (stereo not given) | -2 | -11 | 0 | 7 | 3
CCN(CC)CCCNC(=S)N1CCN(c2nc(-c3ccc(F)cc3)cs2)CC1 | -13 | -46* | -1 | 43* | -3
COc1nc(N2CCCC2)nc(-n2nnc(C(C)=O)c2C)n1 | -1 | 5 | 0 | 0 | 1
COc1ccccc1N=CC=C1OC(C)(C)C(C)(C)O1 | -2 | 0 | -5 | 3 | -4
CCN(CC)S(=O)(=O)c1ccc(O)c(C(=O)OCC(=O)NC2CCCC2)c1 | -9 | -66* | 0 | 0 | -10
Cc1cc(-c2ccc(S(=O)(=O)Nc3cccc(C)c3C)s2)on1 | -6 | 9 | 0 | 11 | -7
Cc1cc(N(C)Cc2ccccc2)n2nc(-c3ccc(C(C)(C)C)cc3)nc2n1 | 5 | 7 | 0 | 3 | 4
S=C(N/N=C/c1ccc(Cl)cc1)N1CCOCC1 | -9 | -37* | 0 | 1 | -9
CC(=O)C1=C(O)CCCC1=NCc1nc2ccccc2[nH]1 | -7 | -34* | -5 | 7 | 4
